From PubChem BioAssay (Tox21)
Inconclusive results are not listed. Values without a mark were called inactive. Calls come from the whole dose curve; as a rule, active = well fitted inhibition curve with a large enough effect in the repeat runs; inconclusive = weak or mixed curves; inactive = flat fitted curve, though single readings scatter.

Test: qHTS assay to identify small molecule HDAC inhibitors (AID 1259364); note: top concentration of the series differs between compounds; nearly all actives have a fitted effect of over 45% in size
Conditions: HCT-116 HDAC-Glo I/II luminescence, 2 h; series mostly up to 92.4 µM; activity change, negative = inhibition: at the top concentration
Description: U.S. Tox21 Program National Center for Advancing Translational Sciences [NCATS] NIH Chemical Genomics Center [NCGC] U.S. Environmental Protection Agency [EPA] National Institutes of Environmental Health Sciences [NIEHS] National Toxicology Program [NTP] U.S. Food and Drug Administration [FDA] Tox21 Assay Overview: Histone deacetylases (HDACs) are a group of epigenetic enzymes that regulate gene expression by histone deacetylation. HDACs are capable of introducing epigenetic modifications and such aberrations contribute to the onset and progression of several human diseases, thus making HDACs a popular therapeutic target. For identifying endogenous class I/II HDAC inhibitors a homogenous, luminogenic HDAC I/II cell based assay was used to measure the relative activity of class I and II HDACs from cells. Wild type HCT-116 cells were used to screen Tox21 libraries for identifying class I/II HDAC inhibitors.
Tox21 Assay Protocol Summary: HCT-116 cells were dispensed at 1,500 per well in 5uL of culture medium into white solid bottom 1536-well plates (Greiner Bio-One, Monroe, NC) using a Multidrop Combi (Thermo Scientific, Waltham, MA) dispenser. The assay plates were incubated at 37 C and 5% CO2 for an overnight, and then 23nL of compounds dissolved in DMSO and positive control were transferred using a Pintool station (Wako, San Diego, CA). The assay plates were incubated at 37C and 5% CO2 for 2hr. After compound treatment, 4uL of HDAC-Glo reagent (Promega Corporation, Madison, WI) was added to each well of the assay plates using Flying Reagent Dispenser (FRD, Aurora Discovery, San Diego, CA) and incubated the assay plates at room temperature for 30min. The luminescence signal was quantified using a ViewLux plate reader (Perkin Elmer, Shelton, CT).
% is set by controls: 0 for no effect and ±100 for the full control effect.

SMILES	activity change, negative = inhibition
Brc1c2ccccc2cc2ccccc12	-12.4%
COCC(C)OC(C)=O (stereo not given)	-1.3%
CCOC(=O)Cc1cccc2ccccc12	1.57%
CCOC(=O)COC(=O)c1cc(Oc2ccc(C(F)(F)F)cc2Cl)ccc1[N+](=O)[O-]	-0.594%
Cc1ccc(N=Nc2c(O)c(C(=O)O)cc3ccccc23)c(S(=O)(=O)O)c1	-13.3% [at 42.5 µM]
CCCCCCCCCCO[C@@H]1O[C@H](CO)[C@@H](O)[C@H](O)[C@H]1O	-2.89%
CCOCC(O)COc1ccc(NC(=O)CC[S+](C)C)cc1 (stereo not given)	-3.11% [at 42.5 µM]
CCCCc1ncc(/C=C(\Cc2cccs2)C(=O)O)n1Cc1ccc(C(=O)O)cc1	-0.513% [at 42.5 µM]
CCOC(=O)C(F)(F)F	-4.98%
CC1=CC[C@H](C(C)C)C=C1	0.744%
CCCC(=O)Nc1ccc(O)c(C(C)=O)c1	0.169% [at 42.5 µM]
N=c1ccn2c(n1)O[C@H]1[C@H](O)[C@@H](CO)O[C@H]12	-6.25%
CC1OC(=O)C(C)OC1=O (stereo not given)	2.04%
CCC(C)O (stereo not given)	4.42%
CC(C)Cc1ccc(C(C)C(=O)OCc2ccccn2)cc1 (stereo not given)	-5.27% [at 42.5 µM]
O=C1OC(=O)C2C3C=CC(C3)C12 (stereo not given)	0.11%
CCCCCCCCCCCCCCCCOS(=O)(=O)O	-2.18% [at 42.5 µM]
CCCCC/C=C\C/C=C\CCCCCCCC(=O)NC(C)c1ccccc1 (stereo not given)	-8.76% [at 42.5 µM]
O=C1OC(CN2CCOCC2)CN1/N=C/c1ccc([N+](=O)[O-])o1 (stereo not given)	-5.14% [at 42.5 µM]
CCN(CC)c1ccc2c(-c3ccccc3C(=O)O)c3ccc(=[N+](CC)CC)cc-3oc2c1	-11.4%

SMILES	activity change, negative = inhibition
C/C=C(/C(=C/C)c1ccc(OC(C)=O)cc1)c1ccc(OC(C)=O)cc1	1.55% [at 42.5 µM]
O=C(c1ccc(F)cc1)C1CCN(CCn2c(=S)[nH]c3ccccc3c2=O)CC1	-0.791% [at 42.5 µM]
C[N+]1(C)CCC(OC(=O)C(O)(c2ccccc2)C2CCCC2)C1 (stereo not given)	8.99% [at 42.5 µM]
CN(C)c1ccc(CCO)cc1	-2.11%
CCO[Si](CCCCl)(OCC)OCC	2.77%
C/C=C/C=C/CO	2.64%
COc1ccnc(CS(=O)c2nc3ccc(OC(F)F)cc3[nH]2)c1OC (stereo not given)	-1.35% [at 42.5 µM]
COc1cc2nc(N(C)CCCNC(=O)C3CCCO3)nc(N)c2cc1OC (stereo not given)	-10.8% [at 42.5 µM]
CCCCCCCCCCCC(=O)OC[C@@H](O)[C@H]1OC[C@H](OCCO)[C@H]1OCCO	-11.8%
COCCCN1CCC(NC(=O)c2cc(Cl)c(N)c3c2OCC3)CC1	-2.12% [at 42.5 µM]
CN1CCC(=C2c3ccccc3Sc3ccccc32)CC1	0.527% [at 42.5 µM]
C=CC(=O)OCCOCCOC(=O)C=C	-16.7%
NCCCN1CCOCC1	0.895%
c1ccc(CNCCNCc2ccccc2)cc1	-0.531% [at 42.5 µM]
CC(=O)NO	-7.53% [at 42.5 µM]
CC(C)(O)c1ccc(CNC(=O)c2cccnc2Oc2ccc(F)cc2)cc1	0.0646%
CC(CC=O)c1ccccc1 (stereo not given)	-1.51%
CC(C)O.CC(C)O.CCOC(=O)/C=C(\C)O.CCOC(=O)/C=C(\C)O.[Ti]	7.33%
CCc1cc(C2=C(C(=O)O)N(c3ccccc3C(F)(F)F)S(=O)(=O)c3ccccc32)cc2c1OCO2	0.576%
Cc1oc(-c2ccccc2)nc1CCOc1cccc2c1ccn2CCC(=O)O	-3.73%
